# Screening results (PubChem BioAssay)
# D3 ag – qHTS of D3 Dopamine Receptor Agonist: qHTS; max activation, %; D3R DiscoveRx beta-arrestin cells, luminescence, 90 min; D(3) dopamine receptor (Homo sapiens), P35462; AID 652048, 2013; actives 0.58% (n = 410,000); in the data active = max activation above about 30%
# Target sequence (P35462 whole entry, looked up): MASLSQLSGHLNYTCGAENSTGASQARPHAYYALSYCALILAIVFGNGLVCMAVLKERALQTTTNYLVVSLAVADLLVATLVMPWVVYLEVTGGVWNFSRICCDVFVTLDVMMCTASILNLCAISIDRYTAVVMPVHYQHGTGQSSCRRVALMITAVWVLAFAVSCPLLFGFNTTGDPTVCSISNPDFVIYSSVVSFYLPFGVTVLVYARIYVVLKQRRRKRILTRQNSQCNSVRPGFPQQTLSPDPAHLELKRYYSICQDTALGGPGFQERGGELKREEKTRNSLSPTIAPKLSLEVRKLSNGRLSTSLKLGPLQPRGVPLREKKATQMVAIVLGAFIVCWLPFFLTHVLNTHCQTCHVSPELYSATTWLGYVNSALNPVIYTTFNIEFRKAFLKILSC
#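 Agonist mode: compounds and dopamine controls were applied to plated cells for 90 min at 37 degrees C after an overnight attachment at 1500 cells/well. Luminescent read-out followed 30 - 60 minutes at room temperature with DiscoveRx detection reagent.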
# Nrf2 activator – qHTS of Nrf2 Activators. AREc32 ARE-luciferase reporter (MCF7-derived line), luminescence, 24 h. Potency, µM (series often up to 46.1 µM), most hits filed as activators. actives 0.31% (n = 410,000). AID 624171, 2012; note: nearly all actives have a fitted effect of over 65% in size
#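 AREc32 cells carrying an ARE-driven firefly luciferase reporter were seeded at 1000 cells/well in OPTI-MEM with 5% FBS, then exposed to compound for 24 hr at 37 deg C. Luminescence was read with Steady-Glo after 30 min at RT.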
# GRP78 ERSR act – qHTS for Inducers of the Endoplasmic Reticulum Stress Response (ERSR) in Human Glioma: qHTS | U87-MG GRP78 promoter luciferase reporter, 16 h | Potency, µM, hits mostly activators | actives 0.02% (n = 420,000) | AID 602332, 2012; note: series mostly up to about 76 µM; nearly all actives have a fitted effect of over 35% in size
#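 Stably transfected U87-MG human glioma cells carrying a GRP78-based luminescent sensor were seeded at 1000 cells/well, pin-dosed with compounds and incubated 16 h. Luciferase reagent was then added, and end-point luminescence was read after 10 min at room temperature.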
# DRD3 antagonist – qHTS of D3 Dopamine Receptor Antagonist: qHTS. D3R cells, DiscoveRx beta-arrestin luminescence, antagonist mode; stronger effect = lower value. max response, negative = inhibition, %. actives 2.5% (n = 360,000). AID 652054, 2013; in the data active = max response below about -50%
#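 Cells plated overnight at 1500 cells/well, then exposed to library compounds with dopamine controls for 90 minutes at 37 degrees C. DiscoveRx reagent added for 30–60 minutes at room temperature; luminescence read, quantitative HTS format.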
# Numbers stand for hits; 0 = inactive; ? = inconclusive; - = no result given; + = active, no number; [ ] = dose if it differs, or a comment. Hits are enriched below; roughly 3% of the tested compounds scored in any of these assays. Unless noted, calls come from the whole dose curve; as a rule, active = well fitted curve in the direction sought with a large enough effect; inconclusive = small, poorly fitted or top-dose-only effect, or another doubt; inactive = no such curve, though single readings can be large; an effect the other way counts as inactive or inconclusive.
SMILES,D3 ag,Nrf2 activator,GRP78 ERSR act,DRD3 antagonist
COc1ccc(C(=O)C2CCCN(Cc3sc(N4CCCC4)nc3Cl)C2)c(OC)c1 (configuration not stated),0,0,0,-65
Cc1nc2ccccc2n1CC(=O)NCc1ccccc1,0,0,0,-50.2
COc1ccc2[nH]c3c(Cl)ncnc3c2c1,0,0[9.22 µM],0,0
COc1cc(-c2cc(C)c3cccc(OC)c3n2)cc2c1OCCN(C(=O)CCn1nc(C)cc1C)C2,-,-,0,-
CCC(C)(C)n1nnnc1C(c1ccc2ncccc2c1)N1CCN(Cc2ccc3c(c2)OCO3)CC1 (configuration not stated),0,0,0,0
O=C(C[N+]12CN3CN(CN(C3)C1)C2)c1ccc(O)c(O)c1,-,-,0,-
CCCCn1c(SCC(=O)c2ccc(O)c(O)c2)nc2ccsc2c1=O,0,0[9.22 µM],0,0
COc1ccccc1CN(C)CC(=O)c1c(C)[nH]c2ccccc12,-,-,0,-
O=C1CC(c2ccccc2)CC(O)=C1C=NCc1ccco1 (configuration not stated),0,0,0,-57
CCCn1c(C(C)Nc2nc(-c3cccc(Br)c3)cs2)nc2ccccc21 (configuration not stated),31,0,0,0
CC(C)(C)c1ccc(C(=O)C[n+]2ccc(Cl)c3ccc(Cl)cc32)cc1,-,-,0,-
CN(Cc1ccc(C(C)(C)C)cc1)Cc1cccc2ccccc12,0,-,0,-
CN(C)C(CNC(=O)c1cc(-c2ccco2)nc2ccccc12)c1ccccc1 (configuration not stated),0,13µM,0,0
Cn1cc(-c2cc3n(n2)CCC(=O)N3CCCC(=O)Nc2ccccc2Cl)c2ccccc21,0,0,0,-
COc1cccc(C(c2nnnn2C2CCCCC2)N2CCN(C/C=C/c3ccccc3)CC2)c1OC (configuration not stated),0,0,0,-118.4
COCCNC(=O)C1c2ccccc2C(=O)N(CCOC)C1c1ccc(F)cc1 (configuration not stated),0,0,0,0
Cc1ccc(C2=NN(C(=O)CCC(=O)O)C(c3cccc([N+](=O)[O-])c3)C2)cc1 (configuration not stated),0,0,0,-58
COc1ccc(C(=O)Nc2ccc3c(c2)nc(CCNC(C)=O)n3C)cc1,0,0,0,0
O=C(Cn1c(=O)nc(-c2ccccc2)c2cc(Cl)ccc21)NCc1ccccc1,32.4,0,0,-
O=C(Nc1ccc(S(=O)(=O)Nc2nccs2)cc1)c1cc(-c2ccccc2Cl)nc2ccccc12,0,0,0,-85
O=C(NCCc1ccccc1)[C@@H]1CC=C[C@@H]2CCN(C3CC3)C(=O)[C@@H]21,-,-,0,-
COc1ccc(CN2C3CCC2CC(NC(=O)c2cccc(F)c2)C3)cc1 (configuration not stated),0,0,0,-86
COC(=O)C1=C(Cn2cnc3ccccc32)NC(=O)NC1c1cc(C)ccc1C (configuration not stated),39.6,0,0,0
COc1ccc(NC(=O)C2C3C=CC(C3)C2C(=O)NCc2ccco2)c(OC)c1 (configuration not stated),0,0,0,-56
CN(C)c1ccc(C(=O)Nc2nnc(C3=COCCO3)o2)cc1,0,0,0,0
SMILES,D3 ag,Nrf2 activator,GRP78 ERSR act,DRD3 antagonist
COc1ccc(CCC(C)NC2C3CC4CC(C3)CC2C4)cc1 (configuration not stated),0,0,0,-96.6
O=C1C[C@H]2C=CCc3cccc(c32)CN1Cc1ccc(Cl)cc1,-,-,0,-
CO[C@H]1/C=C\O[C@@]2(C)Oc3c(C)c(O)c4c(O)c(c(C=NN5CCN(C6CCCC6)CC5)c(O)c4c3C2=O)NC(=O)C(C)=CC=C[C@H](C)[C@H](O)[C@@H](C)[C@@H](O)[C@@H](C)[C@H](OC(C)=O)[C@H]1C,-,-,0,-
Cc1ccc(NC(=S)N/N=C/c2cccn2Cc2ccccc2F)cc1,0,0,0,-53.4
NC(=O)C1CCN(Cc2cccc(OCc3ccccc3)c2)CC1,0,0,0,0
CCCCNCCCOc1cccc(Cl)c1,0,0,0,-80
c1ccc(Oc2cccc(OCCCCN3CCCC3)c2)cc1,0,0,0,0
CN(C)CCOC(=O)C12CC3(C)CC(C)(CC(C)(C3)C1)C2,0,0,0,-84.3
CCCn1c(CCNc2nc(-c3cccc(Br)c3)cs2)nc2ccccc21,33,0,0,0
Cc1csc(CN(C)C(=O)c2sc3ncnc(NCC4CCCO4)c3c2C)n1 (configuration not stated),-,-,0,-
Cc1nnc(N2CCN(Cc3ccccc3)CC2)[nH]c1=O,0,0,0,-54
CC1N=C2c3ccccc3N=C(SCC(=O)NCc3ccc(Cl)cc3)N2C1=O (configuration not stated),0,0,0,-
CCc1ccc(NC(=O)Nc2ccsc2C(=O)OC)cc1,0,13µM,0,0
C[C@@H]1CN([C@H](C)CO)C(=O)c2cc(NC(=O)Nc3cccc4ccccc34)ccc2O[C@H]1CN(C)Cc1ccc(C(F)(F)F)cc1,0,0,0,0
O=[N+]([O-])c1cccc2[nH]cnc12,-,-,0,-
COc1ccc(NC(=O)CN(C)C(=O)/C=C/c2cn(-c3ccccc3)nc2-c2ccc(F)cc2)cc1,0,0,0,0
CN(C)CCCNc1oc(-c2ccc(Cl)cc2)nc1S(=O)(=O)c1ccccc1,0,0,0,-73.1
CCOc1ccccc1-c1noc(CSc2nnc(-c3ccccc3)n2-c2cccc(C)c2)n1,0,0,0,-
Cc1cc(C)c(S(=O)(=O)Nc2cc(SCC(=O)O)c(O)c3ccccc23)cc1C,0,0,?,-54
Cn1c(CCCNC(=O)c2ccccc2)nc2ccccc21,0,0,0,-53.9
CC1CCN(C(=O)c2cc(-c3ccco3)on2)CC1,0,14.1µM,0,0
OC(CNCC1CCCO1)COc1ccc(OCC(O)CNCC2CCCO2)cc1 (configuration not stated),0,0,0,0
COC(=O)Cc1c(C)c2ccc(O)c(CN3CCCC(C)C3)c2oc1=O (configuration not stated),0,0,0,-54.1
O=[N+]([O-])c1ccc(/C=C/c2ccnc3ccccc23)cc1,-,-,0,-
CCC(CN(C)C)Oc1cc(NCc2ccccc2)c2ncn(C(C)C)c2c1 (configuration not stated),0,0,0,-55
CC(C)N(c1ccc(C=O)cc1)C(C)C,-,-,0,-
CN=C1C=CC(=C(c2ccc(N(C)C)cc2)c2ccc(N(C)C)cc2)C=C1,0,-,0,-
